Consider one compound from PubChem BioAssay AID2284182 (EPA ToxCast).

As a reminder, the AC50 is the midpoint of the concentration-response curve, whichever way the signal moves.

Structures are written as SMILES. Inconclusive results are not listed. Calls of active or inactive are those of the source. Rule for the calls: active = hit-call score of the fitted dose curve at least 0.9, where 1 is the maximum; inconclusive = response in the unintended direction; inactive = score below 0.9.

For this assay, the target named is human Serotonin Receptor 5-HT7 Agonism, HTR7 (gene 3363) (UniProt P34969). The experiment in a line: ERF_FR_GPCR_hHTR7: Eurofins (ERF) G Protein-Coupled Receptor (GPCR) Radioligand Binding LeadHunter Assay for human Serotonin Receptor 5-HT7 Agonism. As to the method: ERF_FR_GPCR_hHTR7 is a biochemical, single-readout assay that uses extracted gene-proteins in a cell-free assay. Measurements were taken 2 hour after chemical dosing in a 96-well plate. See 5-HT7 Human Serotonin GPCR Binding (Agonist Radioligand) Assay, Cerep.ERF_FR_GPCR_hHTR7 is an assay component calculated from the ERF_FR_GPCR_hHTR7 assay. It is designed to measure radioligand binding using a type of binding reporter as detected by scintillation counting with radiometry technology.Data from the assay component ERF_FR_GPCR_hHTR7 was analyzed at the assay endpoint, ERF_FR_GPCR_hHTR7, in the positive analysis fitting direction relative to DMSO as the negative control and baseline of activity. Using a type of binding reporter, gain-of-signal activity can be used to understand changes in binding as they relate to gene HTR7. To generalize the intended target to other relatable targets, this assay endpoint is annotated to the gpcr intended target family, where the subfamily is serotonin.
human Serotonin Receptor 5-HT7 Agonism, HTR7 (gene 3363), sequence (P34969 whole entry, looked up): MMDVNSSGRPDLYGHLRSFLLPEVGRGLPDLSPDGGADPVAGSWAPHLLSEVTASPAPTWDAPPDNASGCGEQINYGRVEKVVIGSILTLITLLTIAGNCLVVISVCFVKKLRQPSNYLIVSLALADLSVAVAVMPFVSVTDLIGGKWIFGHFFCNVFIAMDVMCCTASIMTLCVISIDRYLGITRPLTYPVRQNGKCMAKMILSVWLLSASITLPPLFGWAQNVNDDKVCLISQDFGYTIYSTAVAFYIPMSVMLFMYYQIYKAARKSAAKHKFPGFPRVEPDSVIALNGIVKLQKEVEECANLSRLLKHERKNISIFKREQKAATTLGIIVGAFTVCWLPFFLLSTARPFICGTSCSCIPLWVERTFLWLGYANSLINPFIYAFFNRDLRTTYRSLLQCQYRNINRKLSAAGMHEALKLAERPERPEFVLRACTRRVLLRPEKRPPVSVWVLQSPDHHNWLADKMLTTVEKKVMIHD
Human cells are incubated for 120 minutes at room tempreture with [3H]LSD ligand (2.3 nM) and serotonin as control inhibitor. Test Sample Requirements: Minimum for 1) Screen: 60 ul of 10 mM stock -OR- 1 mg (pre-weighed) for 10 uM final testing. 2) Dose Response: 90 ul of 10 mM stock -OR- 1 mg (pre-weighed) for a top concentration at 10 uM.
Regarding `O=C(/C=C/c1ccc(O)cc1)CC(=O)/C=C/c1ccc(O)cc1`, the half-maximal activity concentration (AC50) is 1750 nM (active).
